Reference: the supplement of paper PMC10849652
The full data set covers some 7,900 targets. This sample favours those with a hit. About 0.6% of all pairs of compound and target were hits. Values without a mark were called inactive.

Experiments:
Experiment in all cases: log2 fold change, soluble protein after heating vs DMSO (PISA); higher = thermal stabilisation; K562 cells, 10 uM, 30 min; active = over 0.2 and 3.5 SD of the protein, either way, in both replicates (recomputed)
[1] = compound: CC[C@@H]1C(=O)N(C)c2cnc(Nc3ccc(C(=O)NC4CCN(C)CC4)cc3OC)nc2N1C1CCCC1
Procedure, shortened: (§1)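 For each measurement, 10 μM compound was applied for 30 min to K562 cells at 2×10^6 cells/mL. Aliquots were heated for 3 min across 48°C-58°C, pooled, and extracted in PBS with 0.5% NP-40 at 4°C; the supernatant after 21,000xg for 90 min was soluble protein. This was quantified by TMTpro 16plex LC-MS/MS with channel sums equalised, and thermal stability was reported relative to control samples from duplicates, on a log2 fold-change scale.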

volasertib = compound: CC[C@@H]1C(=O)N(C)c2cnc(Nc3ccc(C(=O)N[C@H]4CC[C@H](N5CCN(CC6CC6)CC5)CC4)cc3OC)nc2N1C(C)C [volasertib]
Procedure, shortened: as §1

[2] = compound: CC[C@H](C)N1C=C(C2=C(C=C(C=C21)C3=CN=C(C=C3)N4CCNCC4)C(=O)NCC5=C(C=C(NC5=O)C)C)C
Procedure, shortened: as §1

epoxomicin = compound: CC[C@H](C)[C@@H](C(=O)N[C@@H]([C@@H](C)O)C(=O)N[C@@H](CC(C)C)C(=O)[C@]1(CO1)C)NC(=O)[C@H]([C@@H](C)CC)N(C)C(=O)C [epoxomicin]
Procedure, shortened: as §1

[3] = compound: CCn1c(C(=O)N(C2CC2)C2CC2)cc2c3c(ncn3C)c(Nc3cc(C)n(C)n3)nc21
Procedure, shortened: as §1

[4] = compound: CCn1cc(-c2ccnc3[nH]c(-c4cccc(CN(C)C)c4)cc23)c(-c2ccc(NC(=O)N(C)C)cc2)n1
Procedure, shortened: as §1

[5] = compound: CN(C)CC(=O)Nc1ccc2[nH]c(=O)c3ccccc3c2c1
Procedure, shortened: as §1

rosiglitazone = compound: CN(CCOC1=CC=C(C=C1)C[C@H]2C(=O)NC(=O)S2)C3=CC=CC=N3 (racemic) [rosiglitazone]
Procedure, shortened: as §1

[6] = compound: CN1C2=C(C3=C1C(=O)N(N=C3)CC4=CC(=CC=C4)N)SC(=C2)S(=O)C
Procedure, shortened: as §1

[7] = compound: CN1CCC(CNc2ccc3ncc(-c4cccc(OC(F)(F)F)c4)n3n2)CC1
Procedure, shortened: as §1

saracatinib = compound: CN1CCN(CCOc2cc(OC3CCOCC3)c3c(Nc4c(Cl)ccc5c4OCO5)ncnc3c2)CC1 [saracatinib]
Procedure, shortened: as §1

sotrastaurin = compound: CN1CCN(c2nc(C3=C(c4c[nH]c5ccccc45)C(=O)NC3=O)c3ccccc3n2)CC1 [sotrastaurin]
Procedure, shortened: as §1

alvocidib = compound: CN1CC[C@H](c2c(O)cc(O)c3c(=O)cc(-c4ccccc4Cl)oc23)[C@H](O)C1 [alvocidib]
Procedure, shortened: as §1

Tubastatin A = compound: CN1CCc2c(c3ccccc3n2Cc2ccc(C(=O)NO)cc2)C1 [Tubastatin A]
Procedure, shortened: as §1

[8] = compound: CNC(=O)C1=CC=CC=C1NC2=NC(=NC=C2Cl)NC3=C(C=C(C=C3)N4CCOCC4)OC
Procedure, shortened: as §1

defactinib = compound: CNC(=O)c1ccc(Nc2ncc(C(F)(F)F)c(NCc3nccnc3N(C)S(C)(=O)=O)n2)cc1 [defactinib]
Procedure, shortened: as §1

rucaparib = compound: CNCc1ccc(-c2[nH]c3cc(F)cc4c3c2CCNC4=O)cc1 [rucaparib]
Procedure, shortened: as §1

[9] = compound: CNc1nc(-c2ccc3c(N)n[nH]c3c2)cc(N2C[C@@H](C(=O)NC3CCCCC3)CC[C@H]2C)n1
Procedure, shortened: as §1

encorafenib = compound: COC(=O)N[C@@H](C)CNc1nccc(-c2cn(C(C)C)nc2-c2cc(Cl)cc(NS(C)(=O)=O)c2F)n1 [encorafenib]
Procedure, shortened: as §1

[10] = compound: COC(=O)[C@H](CCSC)NC(=O)C1=C(C=C(C=C1)NC[C@H](CS)N)C2=CC=CC=C2
Procedure, shortened: as §1

Chain of UniProt P11142 (P11142 whole entry, looked up): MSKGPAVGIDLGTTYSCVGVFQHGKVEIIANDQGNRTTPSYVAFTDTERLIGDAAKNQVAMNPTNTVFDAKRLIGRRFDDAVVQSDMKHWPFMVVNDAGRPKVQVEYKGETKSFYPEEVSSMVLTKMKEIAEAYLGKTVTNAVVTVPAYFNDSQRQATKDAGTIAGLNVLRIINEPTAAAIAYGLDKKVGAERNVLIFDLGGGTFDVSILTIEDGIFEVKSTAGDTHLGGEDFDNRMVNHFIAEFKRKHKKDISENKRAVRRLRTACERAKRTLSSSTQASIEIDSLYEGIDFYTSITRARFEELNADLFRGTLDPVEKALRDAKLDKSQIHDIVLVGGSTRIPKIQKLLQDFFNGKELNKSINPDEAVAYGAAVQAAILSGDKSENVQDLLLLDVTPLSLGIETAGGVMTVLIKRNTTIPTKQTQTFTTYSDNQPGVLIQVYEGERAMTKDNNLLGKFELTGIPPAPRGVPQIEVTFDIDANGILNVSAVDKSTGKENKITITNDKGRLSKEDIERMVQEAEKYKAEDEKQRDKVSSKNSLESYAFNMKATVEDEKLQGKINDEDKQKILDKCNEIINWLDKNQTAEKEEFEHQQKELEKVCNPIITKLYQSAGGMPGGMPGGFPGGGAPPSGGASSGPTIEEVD
Chain of UniProt P49841 (P49841 whole entry, looked up): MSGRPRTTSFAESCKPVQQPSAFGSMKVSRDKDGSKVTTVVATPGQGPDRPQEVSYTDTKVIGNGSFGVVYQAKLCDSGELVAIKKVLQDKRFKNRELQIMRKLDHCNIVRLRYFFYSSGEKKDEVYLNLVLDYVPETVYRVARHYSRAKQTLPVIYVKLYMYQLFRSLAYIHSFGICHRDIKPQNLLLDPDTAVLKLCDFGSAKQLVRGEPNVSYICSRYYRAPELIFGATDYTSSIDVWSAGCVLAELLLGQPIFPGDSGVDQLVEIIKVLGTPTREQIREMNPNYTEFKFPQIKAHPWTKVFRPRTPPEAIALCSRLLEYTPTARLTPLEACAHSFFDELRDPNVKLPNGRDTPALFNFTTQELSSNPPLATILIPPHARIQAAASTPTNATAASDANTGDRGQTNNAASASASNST
Chain of UniProt P78417 (P78417 whole entry, looked up): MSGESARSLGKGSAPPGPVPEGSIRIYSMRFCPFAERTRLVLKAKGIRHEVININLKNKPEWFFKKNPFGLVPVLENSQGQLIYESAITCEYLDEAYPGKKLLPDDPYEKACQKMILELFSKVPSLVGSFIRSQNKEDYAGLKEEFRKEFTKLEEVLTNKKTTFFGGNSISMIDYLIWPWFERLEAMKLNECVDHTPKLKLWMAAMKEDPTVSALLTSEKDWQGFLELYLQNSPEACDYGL
Chain of UniProt P22830 (P22830 whole entry, looked up): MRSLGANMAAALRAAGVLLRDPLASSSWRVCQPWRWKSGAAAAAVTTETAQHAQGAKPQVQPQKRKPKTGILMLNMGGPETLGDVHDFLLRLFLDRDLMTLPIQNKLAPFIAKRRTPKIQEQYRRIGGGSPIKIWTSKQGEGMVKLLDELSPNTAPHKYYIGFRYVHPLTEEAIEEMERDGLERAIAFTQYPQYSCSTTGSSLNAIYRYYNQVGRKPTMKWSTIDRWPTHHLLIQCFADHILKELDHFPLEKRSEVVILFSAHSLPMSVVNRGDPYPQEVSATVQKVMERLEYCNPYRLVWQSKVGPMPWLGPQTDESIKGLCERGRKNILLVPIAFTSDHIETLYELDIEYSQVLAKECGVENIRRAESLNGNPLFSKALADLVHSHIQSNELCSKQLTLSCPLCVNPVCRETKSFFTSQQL
Chain of UniProt P09211 (P09211 whole entry, looked up): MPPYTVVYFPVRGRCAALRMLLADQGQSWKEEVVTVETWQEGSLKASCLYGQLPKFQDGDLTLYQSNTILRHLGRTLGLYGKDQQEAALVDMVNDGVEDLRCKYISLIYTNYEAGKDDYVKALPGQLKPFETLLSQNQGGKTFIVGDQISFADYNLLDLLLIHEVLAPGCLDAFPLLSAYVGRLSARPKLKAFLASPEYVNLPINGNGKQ
Chain of UniProt P52657 (P52657 whole entry, looked up): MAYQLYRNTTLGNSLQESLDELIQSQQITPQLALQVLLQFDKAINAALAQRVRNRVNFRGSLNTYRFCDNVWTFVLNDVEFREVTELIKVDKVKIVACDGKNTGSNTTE
Chain of UniProt Q16774 (Q16774 whole entry, looked up): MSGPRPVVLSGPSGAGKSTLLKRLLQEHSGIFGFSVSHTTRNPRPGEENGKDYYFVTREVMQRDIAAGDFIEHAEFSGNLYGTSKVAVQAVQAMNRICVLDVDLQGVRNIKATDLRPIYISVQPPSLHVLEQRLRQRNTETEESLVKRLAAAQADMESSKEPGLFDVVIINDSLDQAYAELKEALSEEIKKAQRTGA
Chain of UniProt P15260 (P15260 whole entry, looked up): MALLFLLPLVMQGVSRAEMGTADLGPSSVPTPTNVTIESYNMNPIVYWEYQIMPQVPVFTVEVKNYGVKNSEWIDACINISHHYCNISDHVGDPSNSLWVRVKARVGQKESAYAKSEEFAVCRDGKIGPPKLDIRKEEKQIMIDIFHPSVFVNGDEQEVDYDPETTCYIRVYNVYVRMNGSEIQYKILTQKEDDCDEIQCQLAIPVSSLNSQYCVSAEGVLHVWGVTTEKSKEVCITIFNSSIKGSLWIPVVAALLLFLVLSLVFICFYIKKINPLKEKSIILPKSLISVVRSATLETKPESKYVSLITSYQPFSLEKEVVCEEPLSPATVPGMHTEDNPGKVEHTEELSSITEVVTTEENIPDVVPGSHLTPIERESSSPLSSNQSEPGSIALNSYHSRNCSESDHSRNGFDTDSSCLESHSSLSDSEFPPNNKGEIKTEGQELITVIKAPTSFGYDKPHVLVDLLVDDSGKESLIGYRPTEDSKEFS
Chain of UniProt P36969 (P36969 whole entry, looked up): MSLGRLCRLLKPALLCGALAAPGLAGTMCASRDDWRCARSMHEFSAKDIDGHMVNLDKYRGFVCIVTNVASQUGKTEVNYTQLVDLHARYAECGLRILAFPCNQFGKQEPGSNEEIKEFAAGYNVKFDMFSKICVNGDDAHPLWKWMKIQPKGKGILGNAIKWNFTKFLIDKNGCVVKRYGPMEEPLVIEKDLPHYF
Chain of UniProt Q10471 (Q10471 whole entry, looked up): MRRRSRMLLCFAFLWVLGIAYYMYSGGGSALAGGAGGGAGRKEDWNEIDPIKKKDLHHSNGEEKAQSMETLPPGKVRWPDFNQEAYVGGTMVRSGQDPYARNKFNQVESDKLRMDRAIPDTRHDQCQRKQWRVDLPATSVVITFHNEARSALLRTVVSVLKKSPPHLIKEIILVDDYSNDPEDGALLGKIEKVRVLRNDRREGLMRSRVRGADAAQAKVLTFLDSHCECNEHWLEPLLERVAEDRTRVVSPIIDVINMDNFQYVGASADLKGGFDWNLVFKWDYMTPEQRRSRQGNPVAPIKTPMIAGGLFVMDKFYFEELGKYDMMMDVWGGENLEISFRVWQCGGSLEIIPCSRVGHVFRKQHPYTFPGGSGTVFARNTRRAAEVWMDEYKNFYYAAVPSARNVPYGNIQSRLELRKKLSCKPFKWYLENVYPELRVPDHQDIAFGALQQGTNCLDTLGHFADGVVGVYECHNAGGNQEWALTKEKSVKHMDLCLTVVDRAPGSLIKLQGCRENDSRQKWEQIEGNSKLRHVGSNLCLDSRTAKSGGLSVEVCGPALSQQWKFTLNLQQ
Chain of UniProt O75146 (O75146 whole entry, looked up): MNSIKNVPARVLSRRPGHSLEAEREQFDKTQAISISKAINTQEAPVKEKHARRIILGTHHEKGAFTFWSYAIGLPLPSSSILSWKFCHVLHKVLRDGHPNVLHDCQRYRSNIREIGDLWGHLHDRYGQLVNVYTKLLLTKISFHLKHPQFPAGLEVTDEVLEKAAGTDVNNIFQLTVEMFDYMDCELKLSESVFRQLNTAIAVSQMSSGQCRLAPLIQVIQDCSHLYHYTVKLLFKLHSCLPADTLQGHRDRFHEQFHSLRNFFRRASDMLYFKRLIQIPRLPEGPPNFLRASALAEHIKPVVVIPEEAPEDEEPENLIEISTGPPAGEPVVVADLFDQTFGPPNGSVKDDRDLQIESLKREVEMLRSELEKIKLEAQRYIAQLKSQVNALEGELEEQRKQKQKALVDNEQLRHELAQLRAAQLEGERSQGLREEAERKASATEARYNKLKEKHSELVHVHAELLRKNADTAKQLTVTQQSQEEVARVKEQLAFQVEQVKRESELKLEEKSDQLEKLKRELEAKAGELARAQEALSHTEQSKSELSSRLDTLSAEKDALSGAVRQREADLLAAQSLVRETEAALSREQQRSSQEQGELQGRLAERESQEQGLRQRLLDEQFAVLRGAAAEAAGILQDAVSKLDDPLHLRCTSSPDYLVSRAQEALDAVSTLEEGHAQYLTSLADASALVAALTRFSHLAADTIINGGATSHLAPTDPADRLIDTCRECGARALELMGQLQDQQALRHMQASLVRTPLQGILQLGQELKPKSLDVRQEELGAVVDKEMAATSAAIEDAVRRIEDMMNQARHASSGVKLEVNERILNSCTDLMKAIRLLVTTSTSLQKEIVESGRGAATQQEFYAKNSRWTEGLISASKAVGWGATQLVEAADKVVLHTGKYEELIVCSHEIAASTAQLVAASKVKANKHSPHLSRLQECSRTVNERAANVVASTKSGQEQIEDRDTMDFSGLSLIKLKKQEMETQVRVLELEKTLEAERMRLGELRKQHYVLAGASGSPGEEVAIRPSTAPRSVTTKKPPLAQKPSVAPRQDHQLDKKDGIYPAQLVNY
Chain of UniProt P52655 (P52655 whole entry, looked up): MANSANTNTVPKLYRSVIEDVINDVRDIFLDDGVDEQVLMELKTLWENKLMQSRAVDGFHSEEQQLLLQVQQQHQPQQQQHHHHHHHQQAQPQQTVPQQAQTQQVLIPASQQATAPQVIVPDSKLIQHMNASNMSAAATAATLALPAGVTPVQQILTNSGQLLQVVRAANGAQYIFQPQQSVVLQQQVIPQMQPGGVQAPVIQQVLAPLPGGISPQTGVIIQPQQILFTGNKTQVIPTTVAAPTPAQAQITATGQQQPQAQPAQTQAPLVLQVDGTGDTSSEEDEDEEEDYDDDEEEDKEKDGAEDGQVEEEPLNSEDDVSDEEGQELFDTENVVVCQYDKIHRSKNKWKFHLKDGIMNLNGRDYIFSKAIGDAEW

| Target | log2 fold change [1] | log2 fold change (volasertib) | log2 fold change [2] | log2 fold change (epoxomicin) | log2 fold change [3] | log2 fold change [4] | log2 fold change [5] | log2 fold change (rosiglitazone) | log2 fold change [6] | log2 fold change [7] | log2 fold change (saracatinib) | log2 fold change (sotrastaurin) | log2 fold change (alvocidib) | log2 fold change (Tubastatin A) | log2 fold change [8] | log2 fold change (defactinib) | log2 fold change (rucaparib) | log2 fold change [9] | log2 fold change (encorafenib) | log2 fold change [10] |
| --- | --- | --- | --- | --- | --- | --- | --- | --- | --- | --- | --- | --- | --- | --- | --- | --- | --- | --- | --- | --- |
| GPX4 (UniProt P36969) | 0.019 | 0.016 | 0.012 | 0.021 | 0.001 | -0.025 | 0.009 | -0.012 | -0.061 | 0.067 | 0.043 | 0.004 | -0.035 | -0.371 (active) | -0.02 | -0.009 | 0.002 | -0.037 | -0.009 | -0.013 |
| GLYR1 (UniProt Q49A26) | 0.099 | 0.054 | 0.026 | -0.074 | -0.047 | 0.026 | -0.038 | -0.292 | -0.019 | 0.041 | 0.007 | 0.028 | 0.14 | -0.077 | 0.021 | -0.029 | 0.211 | 0.04 | -0.044 | -0.033 |
| HIP1R (UniProt O75146) | -0.035 | -0.268 (active) | 0.015 | 0.051 | -0.04 | -0.016 | -0.017 | 0.067 | 0.026 | -0.134 | 0.051 | -0.045 | -0.069 | 0.007 | 0.037 | -0.063 | 0.018 | 0.015 | -0.019 | 0.016 |
| GSTP1 (UniProt P09211) | 0.295 (active) | 0.362 (active) | 0.009 | -0.025 | 0.032 | 0.012 | -0.013 | 0.007 | -0.066 | -0.034 | -0.011 | 0.053 | -0.051 | -0.015 | -0.001 | -0.033 | -0.046 | 0.02 | -0.007 | 0.027 |
| GSK3B isoform 2 (UniProt P49841) | 0.013 | -0.027 | -0.002 | 0.058 | -0.032 | -0.1 | -0.001 | 0.036 | -0.004 | 0.004 | 0.012 | 0.2 | 0.052 | -0.007 | 0.001 | -0.015 | 0.059 | -0.019 | -0.003 | 0.03 |
| HDAC2 (UniProt Q92769) | 0.024 | -0.051 | 0.026 | -0.049 | -0.049 | -0.001 | -0.003 | 0 | -0.041 | 0.056 | -0.001 | -0.02 | -0.091 | 0.907 (active) | -0.113 | -0.035 | -0.006 | -0.015 | -0.046 | -0.006 |
| HK2 (UniProt P52789) | -0.156 | -0.813 (active) | 0.086 | 0.049 | -0.127 | 0.016 | -0.001 | 0.032 | -0.028 | -0.038 | 0.008 | -0.075 | -0.054 | -0.006 | -0.334 (active) | -0.08 | -0.011 | -0.045 | 0.026 | -0.005 |
| HSPA8 (UniProt P11142) | 0.001 | 0.113 | -0.007 | 0.008 | 0.012 | -0.002 | -0.037 | -0.019 | -0.034 | 0.079 | 0.067 | 0.007 | 0.01 | -0.019 | 0.139 | 0.006 | -0.029 | -0.002 | -0.009 | 0.042 |
| FECH isoform 2 (UniProt P22830) | 0.399 | 0.368 | 0.037 | -0.088 | 0.251 | 0.203 | 0.001 | 0 | -0.123 | 0.163 | -0.035 | 0.008 | -0.016 | -0.12 | 0.245 | 0.102 | 0.043 | 0.538 | -0.033 | -0.116 |
| GTF2A2 (UniProt P52657) | 0.053 | 0.097 | -0.07 | 0.036 | 0.03 | 0.025 | -0.03 | 0.003 | -0.046 | -0.031 | 0.034 | 0.018 | -0.003 | 0.026 | -0.031 | -0.025 | -0.061 | -0.025 | -0.022 | 0.018 |
| GTF2A1 (UniProt P52655) | -0.012 | 0.061 | -0.051 | 0.201 | 0.019 | 0.035 | -0.006 | -0.029 | -0.018 | -0.051 | 0.048 | 0.087 | -0.039 | 0.003 | -0.007 | -0.038 | -0.021 | -0.003 | -0.056 | 0.032 |
| HMGN1 (UniProt P05114) | 0.054 | 0.141 | -0.044 | -0.008 | 0.063 | 0.045 | -0.094 | -0.027 | 0.039 | 0.101 | 0.024 | 0.068 | 0.149 | -0.087 | 0.03 | 0.09 | 0.043 | -0.064 | -0.01 | 0.011 |
| GSTO1 (UniProt P78417) | 0.005 | 0.08 | 0.009 | 0.013 | 0.036 | -0.052 | -0.007 | 0.018 | -0.082 | 0.084 | 0.027 | 0.094 | -0.016 | -0.021 | -0.034 | 0.001 | -0.09 | -0.004 | 0.001 | 0 |
| GALNT2 (UniProt Q10471) | -0.082 | -0.377 (active) | 0.027 | -0.004 | 0.003 | -0.034 | -0.021 | 0.027 | -0.079 | -0.077 | -0.025 | 0.005 | -0.012 | 0.013 | 0.004 | 0.023 | -0.046 | -0.015 | 0.036 | -0.017 |
| IFNGR1 (UniProt P15260) | 0.065 | 0.15 | -0.382 | 0.021 | -0.108 | 0.1 | -0.087 | -0.02 | 0.032 | 0.127 | 0.05 | -0.038 | 0.253 | 0.11 | -0.215 | 0.051 | 0.056 | -0.009 | -0.026 | 0.088 |
| GUK1 isoform 2 (UniProt Q16774) | -0.116 | 0.081 | 0.097 | 0.12 | -0.151 | -0.167 | 0.049 | 0.158 | 0 | 0.071 | 0.001 | -0.223 | -0.092 | 0.064 | 0.027 | -0.162 | 0.175 | 0.026 | -0.079 | 0 |
